This is a sample that favours compounds with a hit; in the whole collection about 18% have one here.
Six1-Eya2 inh = blocks human Six1 binding to Eya2. Q15475+O00167. AID 651725. AlphaScreen GST-Six1/His-Eya2 binding, biochemical; hits give low values. actives 0.56% (n = 360,000). activity change, % (test concentration not listed); in the data active = activity change below about -65%; inconclusive = mostly about -30% to -63%
Target sequence (O00167 whole entry, looked up): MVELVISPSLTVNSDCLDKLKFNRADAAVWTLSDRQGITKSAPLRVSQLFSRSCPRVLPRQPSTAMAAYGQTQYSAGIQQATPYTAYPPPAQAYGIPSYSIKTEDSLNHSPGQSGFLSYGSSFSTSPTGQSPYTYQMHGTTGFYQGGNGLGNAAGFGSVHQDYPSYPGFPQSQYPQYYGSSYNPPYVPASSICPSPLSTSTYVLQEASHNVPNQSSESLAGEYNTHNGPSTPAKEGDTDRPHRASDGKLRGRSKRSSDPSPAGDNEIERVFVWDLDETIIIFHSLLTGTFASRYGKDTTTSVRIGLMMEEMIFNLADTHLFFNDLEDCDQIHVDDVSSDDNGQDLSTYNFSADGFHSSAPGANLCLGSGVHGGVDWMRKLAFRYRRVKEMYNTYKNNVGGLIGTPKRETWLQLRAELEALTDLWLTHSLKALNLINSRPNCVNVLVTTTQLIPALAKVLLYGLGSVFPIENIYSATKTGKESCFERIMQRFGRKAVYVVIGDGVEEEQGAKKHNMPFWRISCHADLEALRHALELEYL
Target sequence (Q15475 whole entry, looked up): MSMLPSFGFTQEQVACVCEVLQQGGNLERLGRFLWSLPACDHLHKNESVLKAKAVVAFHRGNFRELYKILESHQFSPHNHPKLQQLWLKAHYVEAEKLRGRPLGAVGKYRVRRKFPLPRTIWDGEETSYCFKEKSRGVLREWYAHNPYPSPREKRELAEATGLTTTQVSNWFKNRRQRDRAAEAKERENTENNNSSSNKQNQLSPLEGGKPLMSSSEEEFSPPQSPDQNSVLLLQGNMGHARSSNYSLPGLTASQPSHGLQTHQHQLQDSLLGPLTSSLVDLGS
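GST-Six1 + His-Eya2 (5X stock: 250/500 nM); Tris pH 8.0, 300 mM NaCl, 0.05% BSA, 0.02% Tween 20; GSH donor/Ni acceptor beads; 1 h 37 °C dark; AlphaScreen readout.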
TDP1 cell noCPT = qHTS for Inhibitors of human tyrosyl-DNA phosphodiesterase 1 (TDP1): qHTS in cells in absence of CPT; DT40 Tdp1-/- hTDP1 cells, no CPT, ATP luminescence, 48 h; Potency, µM (highest dose often 46.2 µM), inactives show top-dose activity change, negative = growth inhibition, actives largely listed as inhibitors; actives 15% (n = 420,000); AID 686978, 2013; note: potency is the fitted concentration of half-maximal effect; nearly all actives have a fitted effect of over 55% in size
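Chicken DT40 Tdp1-/- cells complemented with human TDP1, screened without camptothecin (DMSO vehicle only), 400 cells/well. Compounds pin-transferred, cells incubated at 37 °C for at least 48 hr. Growth read as ATP-dependent luminescence (CellTiter-Glo, 30 min at RT).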
IL-1B inflam inh = blocks inflammasome-driven IL-1 beta release | activity change, % at 57.5 µM | AID 743279 | actives 4.7% (n = 360,000) | THP-1 LPS/ATP IL-1B secretion, AlphaLISA, 16 h; hits give low values; in the data active = activity change below about -50%; inconclusive = mostly about -30% to -49%
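Secreted IL-1B measured by AlphaLISA bead assay after 16 h compound exposure of THP-1 cells; compounds (final up to 57.5 uM) added 1 h before LPS (250 ng/mL) and ATP (1.25 mM) stimulation; lower signal means less secretion.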
CtBP-E1A inh = CtBP/E1A binding inhibition; AlphaScreen GST-E1A/His-CtBP binding, 1536-well; hits give low values; activity change, % (test concentration not listed); actives 0.49% (n = 340,000); in the data active = activity change below about -65%; inconclusive = mostly about -30% to -63%
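GST-E1A and His-tagged CtBP (125 nM each as 5X stock) were preincubated with pin-transferred compound for 2 h at 37 °C in the dark, then glutathione donor and nickel acceptor beads were added for 1 h before AlphaScreen reading.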
TDP1 cell CPT = DT40-hTDP1 cell growth loss with CPT. actives 12% (n = 420,000). Potency, µM (doses to about 46.2 µM), for the others: at the top dose activity change, negative = growth inhibition, hits mostly inhibitors. AID 686979. chicken DT40 Tdp1-/-;hTDP1 cells + 20 nM CPT, ATP luminescence, 48 h; note: potency is the fitted concentration of half-maximal effect; nearly all actives have a fitted effect of over 55% in size
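Cell growth measured by CellTiter-Glo luminescence after a minimum 48 h, 37 C compound exposure with 20 nM CPT in Tdp1-knockout DT40 cells stably expressing hTDP1, seeded 400/well; qHTS titration format.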
TDP1 inh = TDP1 (human) enzyme inhibition. recombinant TDP1, AlphaScreen DNA substrate cleavage. Potency, µM (doses to about 130 µM), without a hit: top-dose activity change, negative = inhibition, most hits filed as inhibitors. actives 0.28% (n = 350,000). AID 485290; note: potency is the fitted concentration of half-maximal effect; nearly all actives have a fitted effect of over 40% in size
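Recombinant E. coli-expressed Tdp1 (1 nM) preincubated with compound 15 min at RT, then 5'-biotin/3'-phosphotyrosine-FITC DNA substrate (15 nM) added for 5 min. AlphaScreen beads (10 ug/ml) added, 10 min RT; tyrosine-FITC cleavage read as signal loss.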
* = called active by the depositor; u = inconclusive; x = no result shown; [ ] = another dose, or the depositor's remark. Unless noted, calls come from the whole dose curve; as a rule, active = well fitted curve in the direction sought with a large enough effect; inconclusive = small, poorly fitted or top-dose-only effect, or another doubt; inactive = no such curve, though single readings can be large; an effect the other way counts as inactive or inconclusive. % is set by controls: 0 for no effect and ±100 for the full control effect.

SMILES	Six1-Eya2 inh	TDP1 cell noCPT	IL-1B inflam inh	CtBP-E1A inh	TDP1 cell CPT	TDP1 inh
COc1ccc(/C=C2/C(=O)ON=C2C)cc1Br	14.0	u	-88.0*	9.8	u	x
Cc1ccc(-c2cn3nc(N4CCCC(C(=O)Nc5ccc(F)cc5)C4)sc3n2)cc1 (configuration not stated)	x	18.4µM*	x	x	16.4µM*	5.0%
CCOC(=O)N1CCC(NC(=O)CC2C(=O)NCCN2Cc2ccccc2)CC1 (configuration not stated)	5.3	0.8%	5.2	8.1	-13.5%	0.3%
CCOc1ccc(NC(=O)CSc2ccc3nnc(-c4cccnc4)n3n2)cc1	-18.1	u	-5.2	-2.9	-11.8%	7.1%
COc1ccc(NS(=O)(=O)c2cc(NC(=O)c3ccc(Cl)cc3)ccc2N2CCOCC2)cc1	-12.0	2.31µM*	-25.9	-6.4	2.59µM*	1.4%
O=C(Nc1ccc(S(=O)(=O)NCc2ccccc2)cc1)Nc1ccc2c(c1)OCO2	-10.1	-29.2%	-1.2	-8.2	u	2.2%
CCOC(=O)C(C(C)=O)c1c(Br)c(O)c(O)c2c(C(=O)c3ccc(C)cc3)coc12 (configuration not stated)	u	2.59µM*	-27.4	u	2.91µM*	0.0%
CCc1cc(=O)[nH]c(SCc2cccc3ccccc23)n1	-0.2	-17.9%	10.7	x	-9.4%	4.4%
O=C(NC(N1CCOCC1)C(Cl)(Cl)Cl)c1ccc(F)cc1 (configuration not stated)	-0.9	7.1%	-5.2	1.9	-5.2%	2.4%
CCC(=O)N1CCN(c2cc(NCC3CCCO3)c(F)cc2[N+](=O)[O-])CC1 (configuration not stated)	-1.5	-15.2%	43.7	-5.4	-4.4%	5.3%
CC1CCC(C(C)C)C(OCC(O)CN2CCCC(C)C2)C1 (configuration not stated)	-2.8	u	0.0	-12.5	u	0.0%
CC(=O)c1ccc(NC(=O)C2CCN(c3nnc(C)c4c(C)n(-c5ccccc5)nc34)CC2)cc1	x	20.6µM*	x	x	14.6µM*	-2.8%
C=CCn1c(SCC(=O)Nc2sccc2C(N)=O)nc2ccc(Cl)cc2c1=O	0.0	16.4µM*	-6.2	-8.6	14.6µM*	-2.8%
CC(C)Cn1cc(NC(=O)N2CCN(c3cccc(Cl)c3)CC2)c2ccccc2c1=O	x	u	x	x	7.31µM*	2.1%
Cc1cccn2c(=O)c3cc(C(=O)NCc4ccco4)c(=N)n(CCc4ccccc4)c3nc12	u	14.6µM*	-84.6*	u	-96.0%	2.5%
O=C(O)C1CCC2CCCC21 (configuration not stated)	10.9	-9.1%	17.5	12.1	0.4%	x
COc1cc(OC)cc(C(=O)N2CCCC(c3nc(-c4ccc(C)o4)no3)C2)c1 (configuration not stated)	-5.9	u	-0.1	7.0	-8.6%	9.3%
CCc1ccc(S(=O)(=O)c2cn(C)c3cc(N4CCOCC4)c(F)cc3c2=O)cc1	x	-29.5%	x	x	-29.4%	-5.0%
O=C(OC1CCc2ccccc2C1=O)c1ccccc1O (configuration not stated)	15.8	16.4µM*	10.0	18.6	23.1µM*	x
COCCNc1ncnc2ccc(-c3ccccc3C(F)(F)F)cc12	x	20.6µM*	x	x	13µM*	x
COc1ccc(Br)cc1CN(C)C(=O)CNC(=O)c1ccc2ccccc2c1	-22.1	u	-75.4*	0.0	-23.3%	3.1%[0.0935 µM]
COCCCNC(=O)c1c[nH]c2ccc(S(=O)(=O)N3CCc4ccccc43)cc2c1=O	-28.7	u	-2.4	-14.9	-29.3%	2.7%
CCCC(=O)NCC(c1ccc2c(c1)OCO2)N1CCN(c2ccc(F)cc2)CC1 (configuration not stated)	x	20.6µM*	x	x	u	2.2%
Cc1ccc(S(=O)(=O)N2CCCC(c3nc(-c4ccc(C)o4)no3)C2)cc1 (configuration not stated)	-11.7	-12.2%	-73.1*	11.3	-16.6%	3.6%
O=c1c(-c2cccc(F)c2)nc2cncnc2n1Cc1ccc(F)cc1	x	-2.2%	x	x	14.3%	x

Screening data as filed in PubChem BioAssay.
